Bioassay records: PubChem BioAssay, National Center for Advancing Translational Sciences (NCATS)
This is one part of a sample in which hits are shown more often than they occur.
AmpC inh detg: inhibitors of E. coli AmpC beta-lactamase with detergent; AID 485294; hit rate 0.041% among 370,000; AmpC hydrolysis of nitrocefin, absorbance 480 nm, 0.01% Triton; Potency, µM (titrated, usually from 114 µM), for the others: at the highest dose activity change, negative = inhibition, usual class: inhibitors; P00811;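 note: potency is the fitted concentration of half-maximal effect; 0% = no-compound wells and -100% = no-enzyme wells; nearly all actives have a fitted effect of over 25% in size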
Target sequence (P00811 whole entry, looked up): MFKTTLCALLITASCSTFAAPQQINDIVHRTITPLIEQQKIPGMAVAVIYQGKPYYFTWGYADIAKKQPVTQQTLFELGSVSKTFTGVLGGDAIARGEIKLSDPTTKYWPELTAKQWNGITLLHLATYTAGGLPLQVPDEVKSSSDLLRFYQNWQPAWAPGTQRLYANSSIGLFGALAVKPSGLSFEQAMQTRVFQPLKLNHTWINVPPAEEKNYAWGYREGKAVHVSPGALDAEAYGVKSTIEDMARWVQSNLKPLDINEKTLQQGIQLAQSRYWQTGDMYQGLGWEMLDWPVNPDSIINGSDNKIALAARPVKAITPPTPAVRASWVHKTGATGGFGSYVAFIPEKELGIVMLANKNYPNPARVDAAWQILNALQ
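AmpC (5.3 nM in the dispensed reagent) in 20 mM phosphate pH 7.0 with 0.01% (detergent screen) or 0.0001% Triton X-100 was preincubated with compounds for 15 min at room temperature. Nitrocefin was then added from an 800 uM solution, and hydrolysis was followed at 480 nm.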
Shiga toxin inh: blocks Shiga toxin action in Vero cells | inhibition, % at 38.7 µM | hit rate 9.2% among 290,000 | Vero cells, Shiga toxin protein synthesis inhibition reporter; in the data active = inhibition mostly above about 28%, no sharp cut-off; inactive = mostly below about 43%; note: 0% is about no effect
CHX counter: counter-screen hit for Shiga toxin inhibitors, cycloheximide; hit rate 12% among 300,000; max response, %; cell reporter, cycloheximide protein synthesis inhibition counterscreen; AID 2314; in the data active = max response mostly above about 13%, no sharp cut-off; inactive = mostly below about 14%; note: read at 38.3 µM for the half of the compounds with a filed dose; 0% is about no effect
SARS PLpro yeast: blocks SARS-CoV papain-like protease in a yeast assay. S. cerevisiae expressing SARS-CoV PLpro, growth rescue. Potency, µM (doses to about 32.9 µM), inactives show at the top dose activity, positive = growth rescue, usual class: activators. hit rate 0.19% among 330,000. AID 485353; calls by dose curve; note: potency is the fitted concentration of half-maximal effect; 0% is about no effect; nearly all actives have a fitted effect of over 55% in size
AMA1-RON2 inh: disrupts binding of P. falciparum AMA1 to RON2; AlphaScreen AMA1-biotinylated RON2 peptide binding; Potency, µM (titrated, usually from 58.2 µM), for the others: at the top dose activity change, negative = inhibition, usual class: inhibitors; hit rate 0.2% among 360,000;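 note: potency is the fitted concentration of half-maximal effect; 0% = vehicle wells and -100% = peptide control; nearly all actives have a fitted effect of over 45% in size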
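AMA1 (3D7) with his tag at 25 nM final met compounds first, then biotinylated RON2 peptide at 25 nM; detection used donor plus acceptor beads, 10 µg/mL apiece, read by AlphaScreen after 30 min at room temperature.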
AmpC no deterg: AmpC beta-lactamase inhibition without detergent | P00811 | AmpC nitrocefin hydrolysis, absorbance 480 nm, 0.0001% Triton | Potency, µM (doses to about 57.1 µM), for the others: top-dose activity change, negative = inhibition, actives largely listed as inhibitors | hit rate 0.52% among 330,000;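 note: potency is the fitted concentration of half-maximal effect; plate controls were no compound for no effect and no enzyme for full effect; nearly all actives have a fitted effect of over 20% in size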
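20 mM phosphate pH 7.0 + 0.01% (detergent screen) or 0.0001% Triton X-100; 5.3 nM AmpC reagent; cpd preinc 15 min RT; nitrocefin (800 uM stock) to start; A480 q20 s × 4 min; Activity was normalised to no-enzyme and no-compound control wells.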
Numbers without * were called inactive; ? = inconclusive; nt = not tested or not shown; [ ] = remark or other dose. Unless noted, calls come from the whole dose curve; as a rule, active = well fitted curve in the direction sought with a large enough effect; inconclusive = small, poorly fitted or top-dose-only effect, or another doubt; inactive = no such curve, though single readings can be large; an effect the other way counts as inactive or inconclusive.

SMILES	AmpC inh detg	Shiga toxin inh	CHX counter	SARS PLpro yeast	AMA1-RON2 inh	AmpC no deterg
CC(=O)Oc1ccc(/C=C2/Oc3ccccc3C2=O)cc1	0.4%	49.3*	32.4*	0.1%	-5.7%	-13.5%
O=C(NCC1CCCO1)c1ccc(COCC(F)(F)C(F)F)cc1 (stereo not drawn)	?	26.0	19.0*	4.9%	19.8%	?
O=C(Nc1ccccc1C(F)(F)F)N1CCN(C(c2ccccc2)c2ccccc2)CC1	-6.2%	2.3	-3.2	1.5%	-5.5%	31.1%
COc1ccc(NC(=O)c2cc3ccccc3o2)cc1OC	-0.3%	62.2*	44.7*	10.3%	1.4%	-12.2%
CC1CCCC(NC(=O)C2N(CCCN3CCCC3)C(=O)C3C(C(=O)Nc4cccc(Cl)c4)C4C=CC32O4)C1C (stereo not drawn)	-0.1%	-12.4	-3.2	2.7%	6.8%	51.2%
c1ccc(-c2nnc3sc(-c4csc5c4CCCC5)nn23)cc1	-6.2%	-34.8	13.0*	-22.0%	0.8%	6.1%
COc1ccc(CNC(=O)c2ccc(N3CCCC3=O)cc2)cc1	-13.0%	39.2	26.0	0.4%	13.1%	-4.0%
O=C(N/N=C(/c1ccccc1)c1ccncc1)c1ccc2c(c1)OCO2	-8.1%	-5.4	-3.5	10.4%	-10.5%	-31.8%
COc1ccccc1NC(=O)C(CCS(C)(=O)=O)N1C(=O)c2ccccc2C1=O (stereo not drawn)	-0.2%	-22.3	-2.5	-2.0%	18.7%	-18.5%
COC(=O)[C@]12CCCCC=C1N(Cc1ccccc1)C(=O)[C@H](CC(=O)NCCCCc1ccccc1)C2	nt	nt	nt	nt	-5.0%	nt
Cc1ccn(Cc2n[nH]c(=S)n2Cc2ccccc2)n1	-7.7%	-14.4	-2.6	3.6%	-1.5%	-13.7%
Cc1cccc(N/C(=N/S(=O)(=O)c2ccccc2)c2ccccc2)n1	-3.6%	50.3	15.0*	-2.7%	-0.7%	-2.9%
C/C(=N\NC(=S)NCc1ccccc1)c1ccc(C#N)cc1	1.3%	-5.2	-1.5	0.9%	71.7%	-32.3%
COC(=O)Cc1csc(NCc2ccccc2)n1	-9.6%	1.5	-3.2	7.9%	7.4%	-18.0%
COc1ccccc1CCNC(=O)C(=O)c1cn(CC(=O)N2CCOCC2)c2ccccc12	-5.3%	80.1*	61.0*	5.2%	-11.2%	164.4%
COC(=O)c1ccc(NC(=O)CN(C)S(=O)(=O)c2ccc(Br)s2)cc1	0.0%	nt	nt	nt	nt	nt
CC(=O)OCC(=O)[C@@]1(O)[C@H](OC(C)=O)C[C@H]2[C@@H]3CCC4=CC(=O)C=C[C@]4(C)[C@@]3(F)[C@@H](O)C[C@@]21C	nt	11.6	-3.5	nt	nt	nt
CC1=NN(C(=O)c2ccoc2C)C(O)(C(F)(F)F)C1 (stereo not drawn)	-0.9%	44.1*	50.1*	0.5%	85.6%	-13.5%
CCOc1ccccc1N1CCN(C(=O)NC(C)c2ccc(F)c(F)c2)CC1 (stereo not drawn)	-2.1%	-8.4	4.6	-1.6%	11.1%	94.9%
Cc1noc(C)c1COc1cccc(C(=O)NCc2ccccc2Cl)c1	3.0%	-4.6	-2.5	-22.3%	-12.5%	-10.4%
CC(=O)NCC(=O)OCC(=O)Nc1nc(-c2ccccc2)cs1	?	63.4*	16.3*	1.1%	6.4%	-11.8%[11.4 µM]
CCN(C(=O)Cc1cccs1)c1nnc(-c2cccnc2)s1	-3.4%	48.4*	28.3*	-1.3%	-5.4%	-16.4%
O=c1c2ccccc2nc(SCc2ccccc2F)n1C1CCCC1	?	-0.5	-3.0	-12.1%	-0.2%	-2.3%
COC(=O)c1cccc(NC(=O)CN2C(=O)c3ccccc3C2=O)c1	-18.8%	nt	-2.7	2.2%	0.0%	-14.1%
Cc1cccc(C)c1NC(=O)CSCCO	?	-8.2	-5.5	-9.7%	-1.9%	-24.2%
O=C(Cn1cc([N+](=O)[O-])ccc1=O)NCc1ccc(Cl)cc1Cl	9.1%	24.3*	32.9*	-4.5%	-4.4%	-17.5%
CC1CCN(C(=S)NC(=O)c2ccc(C(C)(C)C)cc2)CC1	2.6%	5.1	5.1	-12.0%	82.2%	-19.4%
O=C(COc1ccccc1)NCC(=O)N/N=C/c1cccs1	?	-17.5	0.9	2.8%	54.8%	-13.1%
